# Measurements taken from PubChem BioAssay.
# Activity calls are given as the source filed them. Rule as the data show it, unless noted: active = inhibition above about 80%; inactive = the rest.
# Columns and labels:
# [1] = drug combination growth inhibition, ovarian cancer – cell-based, oncology-focused library, rucaparib conditional, profiling panel (AID 1508598;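 active = normalized viability below 100% at a tested concentration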); settings: patient-derived ovarian cancer cells, CellTiter-Glo viability, 144 h, stronger effect = lower value
# [2] = growth inhibition, single agent or in combination, cell-based, chromothripsis tumors, cisplatin or BGB combos (AID 1671449); settings: LFS_MB_P medulloblastoma cells;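 also: cells exposed for 96 hours; 0% = vehicle DMSO and 100% = killing by high DMSO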
# [3] = growth inhibition, single agent and combos, cell-based, chromothripsis tumors, cisplatin or BGB combos (AID 1671450); settings: HDN33 neuroblastoma cells, stronger effect = higher value;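 also: cells exposed to compound for four days; 0% = vehicle DMSO and 100% = cell killing by high DMSO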
# [4] = growth inhibition, single agents and combos, ICB984, cell-based, cisplatin or BGB combos, synergistic combos for chromothripsis tumors (AID 1671451; call rule not given here;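 also: cells exposed for 96 hours before readout; 0% = vehicle DMSO and 100% = killing by high DMSO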); settings: ICB984 medulloblastoma cells, drug combinations, stronger effect = higher value
# [5] = growth inhibition, single agents and combos, HTB85, cell-based, BGB or cisplatin IC20 combos, synergistic combos for chromothripsis tumors (AID 1671453); settings: HTB85 osteosarcoma cells, drug combinations, stronger effect = higher value;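 also: cells exposed for 96 hours before readout; 0% = vehicle DMSO and 100% = high DMSO killing control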
# [6] = growth inhibition, MDA-MB-436, cell-based, BGB or cisplatin combos, synergistic combos for chromothripsis tumors (AID 1671458; call rule not given here;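 also: cells exposed for 96 hours; 0% = vehicle DMSO and 100% = killing by high DMSO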); settings: MDA-MB-436 breast carcinoma growth inhibition, drug combinations, stronger effect = higher value
# [7] = BT084 cell growth, single and combined drugs, ICGC_MB145, cisplatin and BGB IC40 combos (AID 1671461); settings: BT084 medulloblastoma cells, drug combinations, stronger effect = higher value;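 also: cells exposed to drugs for 96 hours; 0% = vehicle DMSO and 100% = high DMSO full killing control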
# [8] = RCMB18 cell growth, single agent and combined, cisplatin and BGB IC40 combos (AID 1671462); settings: RCMB18 medulloblastoma cells, stronger effect = higher value;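 also: cells exposed to compound for four days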
smiles,measurement,setting,value
Nc1ccc(-c2ccc3ncc4ccc(=O)n(-c5cccc(C(F)(F)F)c5)c4c3c2)cn1,viability,"[1]; at 1.25 µM, OCI-P5x cells, without rucaparib",54.1% (active)
same,viability,"[1]; at 5 µM, OCI-C5x cells, with rucaparib 10 µM, 100% = cells with rucaparib alone",33.1% (active)
same,viability,"[1]; at 5 µM, OCI-C5x cells, without rucaparib",29.5% (active)
same,viability,"[1]; at 5 µM, OCI-P5x cells, with rucaparib 20 µM, 100% = cells with rucaparib alone",10.8% (active)
same,viability,"[1]; at 5 µM, OCI-P5x cells, without rucaparib",14.6% (active)
same,inhibition,"[2]; at 0.5 µM, stronger effect = higher value",5.33% (inactive)
same,inhibition,"[2]; measured here: combination with BGB IC20, at 0.005 µM",-20%
same,inhibition,"[2]; measured here: combination with BGB IC40, at 0.005 µM",59.9%
same,inhibition,"[2]; measured here: combination with BGB IC40, at 0.05 µM",-36.1%
same,inhibition,"[2]; measured here: combination with cisplatin, at 0.5 µM, stronger effect = higher value",3.19%
same,inhibition,"[2]; measured here: combination with cisplatin, at 5 µM, stronger effect = higher value",92.6%
same,inhibition,"[3]; BGB combo, at 5 µM",89.3%
same,inhibition,[3]; at 0.5 µM,32.1% (inactive)
same,inhibition,"[3]; cisplatin combo, at 5 µM",93.5%
same,inhibition,"[3]; measured here: with BGB IC20 combination, at 0.5 µM",14.7%
same,inhibition,"[3]; measured here: with cisplatin IC20 combination, at 0.5 µM",43.5%
same,inhibition,"[3]; single agent, at 5 µM",91.8%
same,inhibition,"[4]; BGB IC20 combo, at 0.005 µM",18.5%
same,inhibition,"[4]; BGB IC40 combo, at 0.005 µM",13.6%
same,inhibition,"[4]; BGB IC40 combo, at 0.05 µM",80.5%
same,inhibition,[4]; at 0.5 µM,-14.5% (inactive)
same,inhibition,"[4]; cisplatin combo, at 0.05 µM",79.9%
same,inhibition,"[4]; cisplatin combo, at 0.5 µM",-13.5%
same,inhibition,"[4]; cisplatin combo, at 5 µM",-13.1%
same,inhibition,"[4]; measured here: 5 uM single agent, at 5 µM",-7.65%
same,inhibition,[5]; at 0.5 µM,27.1% (inactive)
same,inhibition,"[5]; measured here: with BGB IC20, at 0.5 µM",35.5%
same,inhibition,"[5]; measured here: with BGB IC20, at 5 µM",78%
same,inhibition,"[5]; measured here: with cisplatin IC20, at 0.5 µM",16.8%
same,inhibition,"[5]; measured here: with cisplatin IC20, at 5 µM",94.9%
same,inhibition,"[5]; single agent, at 5 µM",79.3%
same,inhibition,[6]; at 0.5 µM,12% (inactive)
same,inhibition,"[6]; measured here: BGB combination, at 0.5 µM",0.276%
same,inhibition,"[6]; measured here: BGB combination, at 5 µM",32.6%
same,inhibition,"[6]; measured here: cisplatin combination, at 0.5 µM",-4.07%
same,inhibition,"[6]; measured here: cisplatin combination, at 5 µM",57.7%
same,inhibition,[7]; at 0.5 µM,21.2% (inactive)
same,inhibition,"[7]; cisplatin combination, at 0.5 µM",28.2%
same,inhibition,"[7]; cisplatin combination, at 5 µM",33.5%
same,inhibition,"[7]; measured here: BGB IC40 combination 0.05 uM, at 0.05 µM",-29.9%
same,inhibition,"[7]; single agent, at 5 µM",41.3%
same,inhibition,[8]; at 0.5 µM,16.5% (inactive)
same,inhibition,"[8]; cisplatin combo, at 5 µM",59.1%
same,inhibition,"[8]; measured here: BGB IC40 combination, at 0.05 µM",-1.59%
same,inhibition,"[8]; measured here: combination with cisplatin, at 0.5 µM",23.5%
same,inhibition,"[8]; single agent, at 5 µM",62.1%
